The values that follow come from PubChem BioAssay (NCI).

Assay [1] is described as follows: NCI Yeast Anticancer Drug Screen. Data for the rad50 strain (AID 155).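 Also: 0% = growth of vehicle-only cultures of the same strain.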 Conditions: S. cerevisiae rad50 strain growth inhibition, active compounds read high. In outline: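 Inhibition values express reduced yeast growth in compound-treated cultures relative to vehicle-treated controls.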
The nature of assay [2]: NCI Yeast Anticancer Drug Screen. Data for the mec2-1 strain (AID 157). Conditions: S. cerevisiae mec2-1 strain, active compounds read high. In outline:
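Readout is yeast growth inhibition, normalised to vehicle-treated controls, in the mec2-1 strain exposed to compound.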

Assay [3] is described as follows: NCI Yeast Anticancer Drug Screen. Data for the sgs1 mgt1 strain (AID 161).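 Also: 0% = growth of cultures given vehicle only.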 Conditions: S. cerevisiae sgs1 mgt1 strain, active compounds read high. In short, it runs like this:
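Compounds are added to genetically altered yeast, and growth is compared with cultures given vehicle alone to give percent inhibition.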

A short description of assay [4]: NCI Yeast Anticancer Drug Screen. Data for the cln2 rad14 strain (AID 165).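 Also: 0% = growth equal to vehicle treated cultures.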 Conditions: S. cerevisiae cln2 rad14 strain, active compounds read high. In outline: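 Relative to vehicle controls, growth inhibition of compound-treated cln2 rad14 yeast was recorded.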
Assay [5] is described as follows: NCI Yeast Anticancer Drug Screen. Data for the bub3 strain (AID 167). Conditions: S. cerevisiae bub3 mutant strain, active compounds read high. In short, it runs like this:
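Steps: expose the mutant yeast strain to compound; grow alongside vehicle-treated cultures; measure growth; express inhibition against the vehicle cultures.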

Assay [6] can be described thus: NCI Yeast Anticancer Drug Screen. Data for the mlh1 rad18 strain (AID 175). Conditions: S. cerevisiae mlh1 rad18 strain growth inhibition, active compounds read high. In outline:
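Test agents were incubated with a yeast strain of defined genotype (DNA damage repair defect). Inhibition of growth was derived by comparison with vehicle-exposed cultures.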

[7] abbreviates: at 5.0 µM (retest, dose inferred, filed as 0.5).
Setting [8] is: at 50.0 µM (retest, dose inferred, filed as 5.0).

Compounds without any hit were thinned out: in the full panel of roughly 79,000, 15% have a hit. Values without a mark were called inactive. Activity calls are given as the source filed them. Rule as the data show it: active = growth inhibition above about 70%; inactive = the rest.

Consider `c1ccc2c(c1)ccc1c2ccc2sc3ccccc3[n+]21`, for which the growth inhibition in assay [1] (setting [7]) is 71% (active); in assay [1] (setting [8]), 94% (active); in assay [1] (at 50.0 µM), 92.3% (active); in assay [2] (setting [7]) it was 53%; in assay [2] (setting [8]), 96% (active); in assay [2] (at 50.0 µM), 53.9%. For the same molecule, the growth inhibition in assay [3] (setting [7]) was 59%; in assay [3] (setting [8]), 93% (active); in assay [3] (at 50.0 µM), 91.2% (active); in assay [4] (setting [7]), 62%; in assay [4] (setting [8]) it was 92% (active); in assay [4] (at 50.0 µM), 69.8%. For the same molecule, the growth inhibition was 54% in assay [5] (setting [7]); 92% (active) in assay [5] (setting [8]); 73.5% (active) in assay [5] (at 50.0 µM); 75% (active) in assay [6] (setting [7]); 96% (active) in assay [6] (setting [8]); 91.3% (active) in assay [6] (at 50.0 µM).

Take `CCOc1ccc2nc(Cl)sc2c1`: the growth inhibition in assay [1] (setting [7]) was -17%; in assay [1] (setting [8]) it was 67%; in assay [1] (at 50.0 µM), 82.5% (active); in assay [2] (setting [7]), -7%; in assay [2] (setting [8]) it was 91% (active); in assay [2] (at 50.0 µM), 89.8% (active). For the same molecule, the growth inhibition in assay [3] (setting [7]) is 6%; in assay [3] (setting [8]) it was 79% (active); in assay [3] (at 50.0 µM), 69.5%; in assay [4] (setting [7]), 31%; in assay [4] (setting [8]), 39%; in assay [4] (at 50.0 µM) it was 94% (active). The growth inhibition in assay [5] (setting [7]) is 1%; in assay [5] (setting [8]) it was 97% (active); in assay [5] (at 50.0 µM), 96.3% (active); in assay [6] (setting [7]), -12%; in assay [6] (setting [8]), 89% (active); in assay [6] (at 50.0 µM), 79% (active).

`COc1ccc(C2C3=C(CC(C)(C)CC3=O)Oc3cc4c(cc32)OCO4)c(OC)c1` (stereo not given): the growth inhibition in assay [1] (setting [7]) was 9%; in assay [1] (setting [8]), 48%; in assay [1] (at 50.0 µM), 52.4%; in assay [2] (setting [7]) it was 16%; in assay [2] (setting [8]) it was 27%; in assay [2] (at 50.0 µM), 65.5%. For the same molecule, the growth inhibition in assay [3] (setting [7]) was 11%; in assay [3] (setting [8]), -17%; in assay [3] (at 50.0 µM) it was 64.2%; in assay [4] (setting [7]), 5%; in assay [4] (setting [8]), 20%; in assay [4] (at 50.0 µM), 20.2%. Moreover, the growth inhibition in assay [5] (setting [7]) was 2%; in assay [5] (setting [8]), 52%; in assay [5] (at 50.0 µM), 45.8%; in assay [6] (setting [7]), 5%; in assay [6] (setting [8]), 14%; in assay [6] (at 50.0 µM), 73% (active).

Turning to `O=S(=O)(ON=C1C=CC(=NOS(=O)(=O)c2ccccc2)C=C1)c1ccccc1`, the growth inhibition is 27% in assay [1] (setting [7]); 44% in assay [1] (setting [8]); 95.2% (active) in assay [1] (at 50.0 µM); 6% in assay [2] (setting [7]); 55% in assay [2] (setting [8]); 94% (active) in assay [2] (at 50.0 µM). The growth inhibition in assay [3] (setting [7]) was 21%; in assay [3] (setting [8]) it was 48%; in assay [3] (at 50.0 µM) it was 95% (active); in assay [4] (setting [7]), 16%; in assay [4] (setting [8]) it was 54%; in assay [4] (at 50.0 µM), 94.1% (active). Also, the growth inhibition in assay [5] (setting [7]) was 14%; in assay [5] (setting [8]), 54%; in assay [5] (at 50.0 µM), 96.7% (active); in assay [6] (setting [7]), 48%; in assay [6] (setting [8]), 76% (active); in assay [6] (at 50.0 µM) it was 96% (active).

`O[C@H](CNCCS)[C@@H](O)CNCCS`: the growth inhibition was -1% in assay [1] (setting [7]); 14% in assay [1] (setting [8]); 78% (active) in assay [1] (at 50.0 µM); 2% in assay [2] (setting [7]); 28% in assay [2] (setting [8]); 54% in assay [2] (at 50.0 µM). For the same molecule, the growth inhibition was -6% in assay [3] (setting [7]); 27% in assay [3] (setting [8]); 80.1% (active) in assay [3] (at 50.0 µM); 17% in assay [4] (setting [7]); 7% in assay [4] (setting [8]); 28.5% in assay [4] (at 50.0 µM). For the same molecule, the growth inhibition in assay [5] (setting [7]) is -4%; in assay [5] (setting [8]), 17%; in assay [5] (at 50.0 µM) it was 40%; in assay [6] (setting [7]), -5%; in assay [6] (setting [8]) it was 3%; in assay [6] (at 50.0 µM) it was 79.3% (active).

With `COc1cc(CC#N)c(NC(C)=O)cc1OC`, the growth inhibition in assay [1] (setting [7]) is 0%; in assay [1] (setting [8]) it was -4%; in assay [1] (at 50.0 µM), -2.3%; in assay [2] (setting [7]), -41%; in assay [2] (setting [8]), -3%; in assay [2] (at 50.0 µM) it was 28.6%. Moreover, the growth inhibition in assay [3] (setting [7]) was 0%; in assay [3] (setting [8]) it was -2%; in assay [3] (at 50.0 µM) it was -8.45%; in assay [4] (setting [7]) it was 1%; in assay [4] (setting [8]), -2%; in assay [4] (at 50.0 µM) it was 41%. Moreover, the growth inhibition in assay [5] (setting [7]) is -7%; in assay [5] (setting [8]), -7%; in assay [5] (at 50.0 µM), 6.05%; in assay [6] (setting [7]), -1%; in assay [6] (setting [8]), -3%; in assay [6] (at 50.0 µM) it was 9.1%.

Take `COC(=O)CC1SC(=S)N(Cc2ccc(Cl)cc2)C1=O` (stereo not given): the growth inhibition was -6% in assay [1] (setting [7]); 80% (active) in assay [1] (setting [8]); 98.1% (active) in assay [1] (at 50.0 µM); -8% in assay [2] (setting [7]); 61% in assay [2] (setting [8]); 92.5% (active) in assay [2] (at 50.0 µM). The growth inhibition was 2% in assay [3] (setting [7]); 93% (active) in assay [3] (setting [8]); 98.5% (active) in assay [3] (at 50.0 µM); -59% in assay [4] (setting [7]); 28% in assay [4] (setting [8]); 55.6% in assay [4] (at 50.0 µM). Moreover, the growth inhibition is -15% in assay [5] (setting [7]); 81% (active) in assay [5] (setting [8]); 87.5% (active) in assay [5] (at 50.0 µM); -25% in assay [6] (setting [7]); 88% (active) in assay [6] (setting [8]); 98% (active) in assay [6] (at 50.0 µM).

Consider `CCCCC#CCOC(=O)c1cc([N+](=O)[O-])cc([N+](=O)[O-])c1`, for which the growth inhibition was 97% (active) in assay [1] (setting [7]); 99% (active) in assay [1] (setting [8]); 99.2% (active) in assay [1] (at 50.0 µM); 99% (active) in assay [2] (setting [7]); 100% (active) in assay [2] (setting [8]); 98.5% (active) in assay [2] (at 50.0 µM). For the same molecule, the growth inhibition in assay [3] (setting [7]) was 99% (active); in assay [3] (setting [8]) it was 99% (active); in assay [3] (at 50.0 µM), 99.8% (active); in assay [4] (setting [7]), 67%; in assay [4] (setting [8]), 99% (active); in assay [4] (at 50.0 µM) it was 99.3% (active). The growth inhibition was 96% (active) in assay [5] (setting [7]); 100% (active) in assay [5] (setting [8]); 99.3% (active) in assay [5] (at 50.0 µM); 98% (active) in assay [6] (setting [7]); 99% (active) in assay [6] (setting [8]); 98.8% (active) in assay [6] (at 50.0 µM).

For `CCCCCC(C)[P+](c1ccccc1)(c1ccccc1)c1ccccc1` (stereo not given), the growth inhibition in assay [1] (setting [7]) was 54%; in assay [1] (setting [8]), 98% (active); in assay [1] (at 50.0 µM), 90.8% (active); in assay [2] (setting [7]), 48%; in assay [2] (setting [8]), 99% (active); in assay [2] (at 50.0 µM), 90.9% (active). Further, the growth inhibition in assay [3] (setting [7]) is 71% (active); in assay [3] (setting [8]) it was 99% (active); in assay [3] (at 50.0 µM) it was 90% (active); in assay [4] (setting [7]) it was 61%; in assay [4] (setting [8]), 98% (active); in assay [4] (at 50.0 µM) it was 90.1% (active). For the same molecule, the growth inhibition in assay [5] (setting [7]) was 69%; in assay [5] (setting [8]), 99% (active); in assay [5] (at 50.0 µM), 91% (active); in assay [6] (setting [7]), 45%; in assay [6] (setting [8]), 98% (active); in assay [6] (at 50.0 µM) it was 88.5% (active).

Regarding `COc1ccnc(-c2cc(OC)cc(/C(N)=N/O)n2)c1`, the growth inhibition is 2% in assay [1] (setting [7]); 59% in assay [1] (setting [8]); 96.8% (active) in assay [1] (at 50.0 µM); -4% in assay [2] (setting [7]); 83% (active) in assay [2] (setting [8]); 93.1% (active) in assay [2] (at 50.0 µM). In addition, the growth inhibition was -2% in assay [3] (setting [7]); 63% in assay [3] (setting [8]); 96% (active) in assay [3] (at 50.0 µM); -5% in assay [4] (setting [7]); 62% in assay [4] (setting [8]); 93.8% (active) in assay [4] (at 50.0 µM). Besides, the growth inhibition in assay [5] (setting [7]) was -3%; in assay [5] (setting [8]), 54%; in assay [5] (at 50.0 µM), 88.7% (active); in assay [6] (setting [7]), -4%; in assay [6] (setting [8]), 77% (active); in assay [6] (at 50.0 µM) it was 96.8% (active).
